In PubChem BioAssay (NCI) one finds growth data, which are given here for seven compounds.

Several values for one entry are separate records, joined by “and”; a condition that tells them apart may be missing. Equal values may be shown once. This is part of a sample that, as a whole, favours compounds with a hit. Of some 83,000 tested, about 20% had one in any assay.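 Method: cells in 96-well plates; compound added at one concentration; 48 h incubation; percent growth measured; values under 10 scored active.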 Activity calls are given as the source filed them.

Some test systems named below: NCI-H23 lung; NCI-H226 lung; NCI-H322M lung; HOP-62 NSCLC; NCI-H460 lung; HOP-92 NSCLC; NCI-H522 lung; A549/ATCC NSCLC; 786-0 renal; COLO 205 colon; DU-145 prostate; K-562 leukemia; MALME-3M melanoma; MDA-MB-231 breast; RXF 393 renal; SF-268 CNS; SF-295 CNS; SF-539 CNS; UACC-257 melanoma; M14 melanoma.
What all share (assay): NCI-60 one-dose screen, 48 h (100 = growth as untreated, 0 = no growth, -100 = all killed)
Common to all, as to conditions: 10 µM unless noted

As for `CC1(C)S[C@H]2CC[C@H]3OC(=O)[C@@H]1N23`, the growth in the assay with NCI-H23 lung was 94.7% (inactive); in the assay on NCI-H226 lung, 98.1% (inactive); in the assay with NCI-H322M lung, 98.7% (inactive); in the assay on HOP-62 NSCLC it was 104% (inactive); in the assay on NCI-H460 lung, 110% (inactive); in the assay with HOP-92 NSCLC, 77.9% (inactive). Besides, the growth is 88.9% (inactive) in the assay on NCI-H522 lung; 96.6% (inactive) with A549/ATCC NSCLC; 106% (inactive) in the assay on 786-0 renal; 137% (inactive) in the assay with COLO 205 colon; 116% (inactive) in the assay on DU-145 prostate; 111% (inactive) with K-562 leukemia. Moreover, the growth was 101% (inactive) in the assay with MALME-3M melanoma; 121% (inactive) with MDA-MB-231 breast; 103% (inactive) in the assay on RXF 393 renal; 113% (inactive) with SF-268 CNS; 88% (inactive) in the assay on SF-295 CNS; 104% (inactive) in the assay on SF-539 CNS. The growth is 116% (inactive) in the assay on UACC-257 melanoma and 106% (inactive) in the assay on M14 melanoma.

`C=CC[PH+](c1ccccc1)c1ccccc1.C=CC[PH+](c1ccccc1)c1ccccc1.[Pt+2].[S-]c1nc2ccccc2[nH]1.[S-]c1nc2ccccc2[nH]1`: the growth in the assay with NCI-H23 lung is -12.4% (active); in the assay on NCI-H226 lung it was -20.6% (active); in the assay with NCI-H322M lung, 6.44% (active); with HOP-62 NSCLC, -0.445% (active); with NCI-H460 lung it was -6.83% (active); in the assay on HOP-92 NSCLC it was -44.3% (active). Further, the growth was -44.2% (active) in the assay with NCI-H522 lung; -3.29% (active) with A549/ATCC NSCLC; -4.36% (active) with 786-0 renal; -36.7% (active) in the assay with COLO 205 colon; 15.1% (inactive) with DU-145 prostate; 4.86% (active) with K-562 leukemia. Also, the growth was -72.8% (active) in the assay with MALME-3M melanoma; -44.3% (active) in the assay on MDA-MB-231 breast; -0.0777% (active) with RXF 393 renal; 1.83% (active) in the assay with SF-268 CNS; -9.49% (active) in the assay on SF-295 CNS; -28.6% (active) with SF-539 CNS. Besides, the values for the growth in the assay on UACC-257 melanoma and in the assay on M14 melanoma were -25.7% (active) and -18.6% (active), respectively.

On to `Cc1cc(NC(=O)NCCCOc2ccc(N3C(N)=NC(N)=NC3(C)C)cc2Cl)ccc1S(=O)(=O)F`, for which the growth was 24.1% (inactive) with NCI-H23 lung; 55.7% (inactive) in the assay with NCI-H226 lung; 54.2% (inactive) in the assay with NCI-H322M lung; 51.9% (inactive) with HOP-62 NSCLC; 13.6% (inactive) with NCI-H460 lung; 74.6% (inactive) with HOP-92 NSCLC. Also, the growth in the assay on NCI-H522 lung is 7.9% (active); in the assay on A549/ATCC NSCLC it was 14.7% (inactive); in the assay on 786-0 renal, 40.1% (inactive); with COLO 205 colon, 27.9% (inactive); in the assay on DU-145 prostate it was 33.6% (inactive); in the assay with K-562 leukemia, 25.1% (inactive). Moreover, the growth was 55.6% (inactive) with MALME-3M melanoma; 71.7% (inactive) with MDA-MB-231 breast; 48.6% (inactive) in the assay on RXF 393 renal; 32.7% (inactive) in the assay with SF-268 CNS; 30.4% (inactive) in the assay with SF-295 CNS; 17.5% (inactive) with SF-539 CNS. For the same compound, the figures for the growth in the assay on UACC-257 melanoma and in the assay with M14 melanoma were 25.9% (inactive) and 41% (inactive), respectively.

`COc1cc2c(cc1OC)-c1c3c(cc4c1[C@@H](C2)N(C)CC4)OCO3`: the growth with NCI-H23 lung is 51.3% (inactive); in the assay with NCI-H226 lung, 51% (inactive); with NCI-H322M lung, 36.9% (inactive); in the assay with HOP-62 NSCLC it was 44.3% (inactive); in the assay with NCI-H460 lung it was 17.3% (inactive); with HOP-92 NSCLC, 6.02% (active). In addition, the growth in the assay on NCI-H522 lung was 5.61% (active); with A549/ATCC NSCLC, 53.3% (inactive); in the assay with 786-0 renal, 40.2% (inactive); in the assay on COLO 205 colon, 31.4% (inactive); in the assay with DU-145 prostate, 45.3% (inactive); in the assay with K-562 leukemia, 13.1% (inactive). For the same compound, the growth was 54.3% (inactive) in the assay with MALME-3M melanoma; 55.1% (inactive) in the assay with MDA-MB-231 breast; 35.2% (inactive) in the assay with RXF 393 renal; 50.5% (inactive) in the assay with SF-268 CNS; 51.6% (inactive) with SF-295 CNS; 34.1% (inactive) in the assay with SF-539 CNS. The growth was 35.5% (inactive) with UACC-257 melanoma and 54.9% (inactive) in the assay on M14 melanoma.

Take `O=P(O)(Nc1ccccc1)Nc1ccccc1`: the growth is 91.1% (inactive) with NCI-H23 lung; 102% (inactive) in the assay on NCI-H226 lung; 90.6% (inactive) with NCI-H322M lung; 83.3% (inactive) with HOP-62 NSCLC; 99.2% (inactive) in the assay on NCI-H460 lung; 89.1% (inactive) with HOP-92 NSCLC. The growth in the assay with NCI-H522 lung was 85.6% (inactive); with A549/ATCC NSCLC it was 91% (inactive); in the assay on 786-0 renal, 93.7% (inactive); with COLO 205 colon it was 115% (inactive); in the assay on DU-145 prostate, 97% (inactive); in the assay with K-562 leukemia, 51.9% (inactive). Moreover, the growth in the assay on MALME-3M melanoma was 94.3% (inactive); in the assay on MDA-MB-231 breast, 109% (inactive); in the assay on RXF 393 renal, 93.9% (inactive); in the assay with SF-268 CNS, 102% (inactive); in the assay on SF-295 CNS it was 96.1% (inactive); in the assay on SF-539 CNS it was 91.6% (inactive). Moreover, the growth with UACC-257 melanoma was 89.3% (inactive); in the assay with M14 melanoma it was 88.4% (inactive).

On to `O=CC1(c2ccccc2)CCN(Cc2ccccc2)CC1`, for which the growth was 101% (inactive) in the assay on NCI-H23 lung; 98.2% (inactive) in the assay on NCI-H226 lung; 105% (inactive) in the assay with NCI-H322M lung; 112% (inactive) in the assay on HOP-62 NSCLC; 110% (inactive) with NCI-H460 lung; 97.3% (inactive) in the assay on HOP-92 NSCLC. Besides, the growth with NCI-H522 lung is 105% (inactive); in the assay with A549/ATCC NSCLC, 95.4% (inactive); in the assay with 786-0 renal, 108% (inactive); in the assay with COLO 205 colon, 109% (inactive); in the assay on DU-145 prostate, 106% (inactive); in the assay with K-562 leukemia, 105% (inactive). The growth was 105% (inactive) with MALME-3M melanoma; 104% (inactive) in the assay on MDA-MB-231 breast; 115% (inactive) in the assay on RXF 393 renal; 99.6% (inactive) in the assay with SF-268 CNS; 99% (inactive) with SF-295 CNS; 106% (inactive) in the assay on SF-539 CNS. In addition, the values for the growth in the assay on UACC-257 melanoma and with M14 melanoma were 99.5% (inactive) and 98.8% (inactive), respectively.

As for `COc1ccc(/C=C(/C)[N+](=O)[O-])cc1OC`, the growth with NCI-H23 lung was 62.2% (inactive) and 58.1% (inactive); with NCI-H226 lung, 88.7% (inactive) and 79.2% (inactive); in the assay with NCI-H322M lung, 48% (inactive) and 94.5% (inactive); in the assay on HOP-62 NSCLC it was 48.3% (inactive); in the assay with NCI-H460 lung it was 34.2% (inactive) and 22.9% (inactive); in the assay on HOP-92 NSCLC, -6.58% (active) and -11.5% (active). The growth was -88.2% (active) and -73.2% (active) in the assay on NCI-H522 lung; 53.7% (inactive) and 52.9% (inactive) in the assay with A549/ATCC NSCLC; -53.1% (active) and -23.3% (active) in the assay on 786-0 renal; -69.3% (active) and -76.2% (active) in the assay with COLO 205 colon; 22.3% (inactive) and 13.5% (inactive) in the assay on DU-145 prostate; 7.3% (active) and 5.18% (active) with K-562 leukemia. Besides, the growth in the assay with MALME-3M melanoma was -22.6% (active) and -51.7% (active); in the assay with MDA-MB-231 breast, 11.3% (inactive) and 28.8% (inactive); with RXF 393 renal it was -91.1% (active) and -95.7% (active); in the assay on SF-268 CNS, 3.01% (active) and 44.6% (inactive); in the assay on SF-295 CNS it was 98.6% (inactive) and 104% (inactive); in the assay on SF-539 CNS, 15.1% (inactive). The growth with UACC-257 melanoma was -88.6% (active) and -67.5% (active); in the assay with M14 melanoma, -52.6% (active) and -61.6% (active).
